According to PubChem BioAssay (NCATS):
Where “and” joins values, the source holds several entries; their conditions need not be identical. Equal values may be shown once. Inconclusive results are not listed. A call without a number means that no potency is given here. Calls of active or inactive are those of the source. Unless noted, calls come from the whole dose curve; as a rule, active = well fitted curve in the direction sought with a large enough effect; inconclusive = small, poorly fitted or top-dose-only effect, or another doubt; inactive = no such curve, though single readings can be large; an effect the other way counts as inactive or inconclusive.

Key:
[1] = Validation of Assay for Modulators of Lamin A Splicing (AID 1459; active = well fitted curve in the direction sought with a large enough effect in the signal ratio; the % refers to the signal ratio;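 note: cells exposed to compound for two days before reading; ratio rise marks activators and ratio drop marks inhibitors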)
Outline: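 Readout: ratio of GFP (500-530 nm) to RFP (575-640 nm) total object intensity by 488 nm laser-scanning cytometry after 48 hrs. Cells were HeLa S3 clones carrying lamin A-EGFP minigene plus DsRed2 viability reporter; vehicle 0.5% DMSO final.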

[2] = qHTS Assay for Lipid Storage Modulators (AID 1519; calls by dose curve); conditions: Drosophila S3 cells, BODIPY lipid droplet/cell ratio, laser cytometry, cells loaded with oleic acid
Outline: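 Cells seeded at 5,000 per well were treated with compounds over a concentration series and loaded with oleic acid (400 uM, as added). Lipid droplet fluorescence (488 nm excitation, 500-530 nm channel) was read by laser-scanning cytometry and normalized to 20 uM Triacsin C.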

[3] = target: DNA repair nuclease/redox regulator APEX1 (Homo sapiens) (UniProt P27695); assay: qHTS Validation Assay for Inhibitors of the Human Apurinic/apyrimidinic Endonuclease 1 (APE1) (AID 1705;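 note: TAMRA fluorescence gain over two minutes as APE1 cuts a quenched THF abasic duplex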)
Outline: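 Read-out: TAMRA fluorescence (525 nm ex, 598 nm em) from cleavage of a quenched THF abasic-site duplex, 50 nM final; activity taken as intensity change between third and first of three reads 60 s apart.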

[4] = target: Endonuclease 4 (Escherichia coli (strain K12)) (UniProt P0A6C1); assay: Counterscreen for APE1 Inhibitors: qHTS Validation Assay for Inhibitors of Endonuclease IV (AID 1708)
Outline: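 Incision of a double-stranded 50 nM TAMRA/BHQ-2 abasic substrate was followed kinetically (525/598 nm, reads every 60 s) after 15 min enzyme–compound preincubation with 2 nM EndoIV in pH 7.5 Tris buffer with MgCl2, DTT and Tween-20; concentration-response format.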

[5] = qHTS for differential inhibitors of proliferation of Plasmodium falciparum line 7G8 (AID 1815);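 note: parasite growth measured after three days of incubation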; note: potency is the fitted concentration of half-maximal effect
[6] = qHTS for differential inhibitors of proliferation of Plasmodium falciparum line GB4 (AID 1816); conditions: Potency: Plasmodium falciparum GB4 proliferation inhibition;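 note: parasite growth measured after 72 h incubation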; note: potency is the fitted concentration of half-maximal effect
[7] = qHTS for differential inhibitors of proliferation of Plasmodium falciparum line 3D7 (AID 1876); note: potency is the fitted concentration of half-maximal effect
[8] = qHTS for differential inhibitors of proliferation of Plasmodium falciparum line D10 (AID 1877);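 note: parasites grown with compound for 72 h before DNA staining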; note: potency is the fitted concentration of half-maximal effect
[9] = qHTS for differential inhibitors of proliferation of Plasmodium falciparum line Dd2 (AID 1882); conditions: Potency: Plasmodium falciparum Dd2 proliferation inhibition; note: nearly all actives have a fitted effect of over 65% in size; note: potency is the fitted concentration of half-maximal effect
Outline: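 SYBR Green DNA fluorescence (ex 485, em 535 nm) after overnight lysis quantifies parasite growth; compound exposure lasted 72 h at 37 C on infected red cells at 2.5% hematocrit, 0.3% parasitemia (final). Artemisinin 0.29 uM and vehicle wells define normalization.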

[10] = qHTS for differential inhibitors of proliferation of Plasmodium falciparum line W2 (AID 1883); conditions: Potency: Plasmodium falciparum W2 proliferation inhibition;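 note: parasites grown with compound for 72 h before lysis and staining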; note: potency is the fitted concentration of half-maximal effect
[11] = qHTS for differential inhibitors of proliferation of Plasmodium falciparum line HB3 (AID 1886); conditions: Potency: Plasmodium falciparum HB3 proliferation inhibition;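 note: parasites grown with compound for 72 h before SYBR Green readout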; note: potency is the fitted concentration of half-maximal effect
[12] = target: ATP-dependent DNA helicase Q1 (Homo sapiens) (UniProt P46063); assay: qHTS Validation Assay for Inhibitors of RecQ-Like Dna Helicase 1 (RECQ1) (AID 2353)
Outline: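 RECQ1T1 50 nM; forked duplex (20 bp + 30-nt ss tails) 200 nM, ATP 2 mM final; pH 8.0, 2 mM MgCl2, 2.5 ug/ml poly(dI-dC); 15 min compound preincubation; discontinuous kinetic read over 2 h at RT.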

[13] = target: RecQ-like DNA helicase BLM (Homo sapiens) (UniProt P54132); assay: qHTS Validation Assay for Inhibitors of Bloom's syndrome helicase (BLM) (AID 2364)
Outline: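 Forked 20-bp duplex substrate (200 nM, TAMRA/BHQ-2) plus 2 mM ATP added after 15 min compound preincubation with 50 nM enzyme, pH 8.0, poly(dI-dC) 2.5 ug/ml. Strand separation followed by fluorescence (525/598 nm) over 2 h, normalized to enzyme-free and DMSO controls.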

[14] = Cytometric Cell-Based qHTS for Inhibitors of the mTORC1 Signaling Pathway in MEF (Tsc2-/-, p53-/-) Cells (AID 2660);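 note: Tsc2 and p53 null MEFs carrying empty vector with compound for 24 h; percent of cells above a phospho-rpS6 to PI ratio cutoff in each well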
Outline: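 Readout: Alexa-488 phospho-rpS6 (Ser235/236) intensity divided by PI intensity, thresholded against 7.5 nM rapamycin wells and reported as % positive cells. PI cell count served as the viability measure. Compound exposure was 24 hrs at 37 degree Celsius.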

[15] = High Content Imaging Cell-Based qHTS for Inhibitors of the mTORC1 Signaling Pathway in MEF (Tsc2-/-, p53-/-) Cells (AID 2666);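 note: percent of cells scored positive for phospho-rpS6 Ser235/236 immunostaining by imaging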
Outline: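 Tsc2-/-, p53-/- MEFs (empty-vector stable) grown in DMEM + 10% FBS were exposed to compounds for 24 hrs at 37 degree Celsius, fixed, and stained with Alexa-488 anti-phospho-rpS6 Ser235/236 plus Hoechst. Imaging gave the percentage of positive cells per well.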

[16] = High Content Imaging Cell-Based qHTS for Inhibitors of the mTORC1 Signaling Pathway in MEF Cells (AID 2667); note: potency is the fitted concentration of half-maximal effect;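 for activity change, negative = inhibition: Tsc2-/- p53-/- MEFs stably re-expressing wild-type Tsc2 exposed 24 h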
Outline: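 Tsc2-/-, p53-/- MEFs stably re-expressing WT Tsc2, grown in DMEM + 10% FBS, were treated with compounds for 24 hrs at 37 degree Celsius, fixed, and stained with Alexa-488 phospho-rpS6 Ser235/236 antibody plus Hoechst; results given as % positive cells.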

[17] = Counterscreen for APE1 Inhibitors: Fluorescent Dye Displacement Validation Assay (AID 1707)
Outline: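 Signal: ThO fluorescence (ex 480 nm/em 540 nm) on binding 50 nM dsDNA; displacement by test compound reduces it. Conditions: 250 nM dye, 50 mM Tris-HCl pH7.5, 2 mM MgCl2, 50mM NaCl, 0.01% Tween-20.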

[18] = qHTS Assay for Modulators of Human Peripheral Myelin Protein 22 (PMP22) Expression/Activity (AID 1967; active = well fitted curve in the direction sought with a large enough effect in the signal ratio; the % refers to the signal ratio)
Outline: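 Mouse MSC80 Schwann line, Pmp22 promoter–CBG68 reporter, EF-alpha–CBR internal control. 24h compound exposure, 37 °C/5% CO2, DMEM + 10% FBS. Readout: corrected green/red luminescence ratio, normalized to untreated cells; concentration-response curves fitted and classified.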

[19] = target: Ferritin light chain (Equus caballus) (UniProt P02791); assay: qHTS Validation Assay for Identification of Novel General Anesthetics (AID 2323)
Outline: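 10 uM horse-spleen apoferritin + 1-AMA (50% saturated, PBS); cpd pin-transferred, 10 min RT. Ex 380/Em 535 nm endpoint. Activity normalized between free 1-AMA and 1-AMA/apoferritin; 4-parameter Hill fit of concentration-response.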

[20] = measured here: cell count channel max response
[21] = measured here: lipid channel max response

DNA repair nuclease/redox regulator APEX1 (Homo sapiens), sequence (P27695 whole entry, looked up): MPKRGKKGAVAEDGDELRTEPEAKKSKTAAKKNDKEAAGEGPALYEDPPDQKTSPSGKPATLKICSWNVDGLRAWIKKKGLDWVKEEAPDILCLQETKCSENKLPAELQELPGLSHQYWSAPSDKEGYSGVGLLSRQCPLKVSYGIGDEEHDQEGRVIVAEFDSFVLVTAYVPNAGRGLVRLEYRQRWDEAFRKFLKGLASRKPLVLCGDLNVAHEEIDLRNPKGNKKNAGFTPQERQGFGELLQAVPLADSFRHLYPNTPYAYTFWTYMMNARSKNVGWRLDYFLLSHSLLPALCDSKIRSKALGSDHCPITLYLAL
RecQ-like DNA helicase BLM (Homo sapiens), sequence (P54132 whole entry, looked up): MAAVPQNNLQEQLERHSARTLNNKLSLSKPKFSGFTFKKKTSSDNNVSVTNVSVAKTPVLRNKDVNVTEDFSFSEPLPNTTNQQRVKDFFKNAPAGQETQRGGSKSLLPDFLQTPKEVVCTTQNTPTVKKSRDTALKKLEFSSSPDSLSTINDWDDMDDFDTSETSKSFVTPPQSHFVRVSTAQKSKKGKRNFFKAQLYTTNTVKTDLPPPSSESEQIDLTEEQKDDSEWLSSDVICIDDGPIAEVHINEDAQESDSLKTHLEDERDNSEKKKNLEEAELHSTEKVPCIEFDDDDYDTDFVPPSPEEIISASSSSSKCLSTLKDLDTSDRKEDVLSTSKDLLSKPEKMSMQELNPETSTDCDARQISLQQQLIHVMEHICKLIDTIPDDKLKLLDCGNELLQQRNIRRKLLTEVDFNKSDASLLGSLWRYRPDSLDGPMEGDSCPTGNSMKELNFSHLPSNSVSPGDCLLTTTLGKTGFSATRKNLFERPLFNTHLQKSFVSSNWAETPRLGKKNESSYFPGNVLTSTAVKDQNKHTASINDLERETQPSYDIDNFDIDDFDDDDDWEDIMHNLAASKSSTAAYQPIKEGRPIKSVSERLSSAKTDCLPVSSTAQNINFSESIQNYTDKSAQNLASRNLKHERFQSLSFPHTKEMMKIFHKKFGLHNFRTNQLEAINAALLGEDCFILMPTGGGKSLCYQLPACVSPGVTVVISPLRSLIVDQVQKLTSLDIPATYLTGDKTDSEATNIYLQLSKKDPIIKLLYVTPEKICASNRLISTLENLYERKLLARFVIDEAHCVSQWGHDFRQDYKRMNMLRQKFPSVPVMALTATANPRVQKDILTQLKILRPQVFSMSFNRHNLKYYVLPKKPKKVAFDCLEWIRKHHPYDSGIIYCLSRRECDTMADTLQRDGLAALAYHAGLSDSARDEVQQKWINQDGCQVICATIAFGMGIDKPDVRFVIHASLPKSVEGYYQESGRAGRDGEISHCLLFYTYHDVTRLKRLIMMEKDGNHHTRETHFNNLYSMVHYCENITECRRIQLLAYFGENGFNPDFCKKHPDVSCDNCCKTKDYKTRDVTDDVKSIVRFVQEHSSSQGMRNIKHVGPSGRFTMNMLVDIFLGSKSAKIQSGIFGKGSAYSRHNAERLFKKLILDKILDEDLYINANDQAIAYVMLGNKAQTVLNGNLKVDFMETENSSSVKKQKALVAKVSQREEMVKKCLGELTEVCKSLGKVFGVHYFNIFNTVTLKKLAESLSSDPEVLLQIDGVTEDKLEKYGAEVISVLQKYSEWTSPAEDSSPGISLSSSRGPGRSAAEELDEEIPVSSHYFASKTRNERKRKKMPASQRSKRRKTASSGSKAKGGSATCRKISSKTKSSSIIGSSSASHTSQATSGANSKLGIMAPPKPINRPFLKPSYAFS
ATP-dependent DNA helicase Q1 (Homo sapiens), sequence (P46063 whole entry, looked up): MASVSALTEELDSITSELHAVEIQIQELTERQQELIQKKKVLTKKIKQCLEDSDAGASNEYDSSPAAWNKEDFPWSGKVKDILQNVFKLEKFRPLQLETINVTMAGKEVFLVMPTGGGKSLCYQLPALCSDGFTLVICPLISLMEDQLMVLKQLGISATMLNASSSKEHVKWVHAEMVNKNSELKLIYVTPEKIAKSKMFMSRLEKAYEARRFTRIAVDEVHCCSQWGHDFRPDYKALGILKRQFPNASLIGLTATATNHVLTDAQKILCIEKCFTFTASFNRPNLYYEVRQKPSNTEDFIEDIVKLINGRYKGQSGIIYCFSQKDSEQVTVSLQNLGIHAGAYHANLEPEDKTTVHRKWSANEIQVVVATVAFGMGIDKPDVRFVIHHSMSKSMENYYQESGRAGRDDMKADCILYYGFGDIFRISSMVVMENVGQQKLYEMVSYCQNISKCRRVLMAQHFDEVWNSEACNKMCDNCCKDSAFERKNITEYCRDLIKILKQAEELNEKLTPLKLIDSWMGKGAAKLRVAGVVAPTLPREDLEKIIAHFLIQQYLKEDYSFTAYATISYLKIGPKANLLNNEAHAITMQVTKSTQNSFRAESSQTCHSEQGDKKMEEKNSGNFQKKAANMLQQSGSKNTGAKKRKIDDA
Ferritin light chain (Equus caballus), sequence (P02791 2-175 limits assumed): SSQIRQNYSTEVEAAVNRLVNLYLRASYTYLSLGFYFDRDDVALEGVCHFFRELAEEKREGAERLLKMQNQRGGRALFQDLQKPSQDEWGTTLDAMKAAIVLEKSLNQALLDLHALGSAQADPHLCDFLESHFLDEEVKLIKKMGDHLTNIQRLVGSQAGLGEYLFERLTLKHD

SMILES: O=C(c1ccc(F)cc1)C1CCN(CCn2c(=O)[nH]c3ccccc3c2=O)CC1
- outcome [1]: inactive
- activity change, negative = inhibition ([2]; at 57.5 µM (top of the series)): 3.6% (inactive) and 3.32% (inactive)
- max response [2, 20]: 11.4% and 58.6%
- max response [2, 21]: 27.6% and 62%
- Potency [3]: inactive
- Potency [4]: inactive
- Potency [5]: 3.16 µM (active)
- Potency [6]: 5.62 µM (active)
- Potency [7]: 7.08 µM (active)
- Potency [8]: 3.98 µM (active)
- Potency [9]: 6.31 µM (active)
- Potency [10]: 1.58 µM (active)
- Potency [11]: 3.98 µM (active)
- Potency [12]: inactive
- Potency [13]: inactive
- outcome [14]: inactive
- Potency [15]: inactive
- Potency [16]: inactive

SMILES: Cc1cnc(C(=O)NCCc2ccc(S(=O)(=O)NC(=O)NC3CCCCC3)cc2)cn1
- activity change, negative = inhibition ([2]; at 25.7 µM (top of the series)): 1.51% (inactive)
- activity change, negative = inhibition ([2]; at 57.5 µM (top of the series)): 0.481% (inactive)
- max response [2, 20]: -0.601% and 30.7%
- max response [2, 21]: 0.0944% and 30.2%
- Potency [3]: inactive
- Potency [17]: inactive
- Potency [4]: inactive
- Potency [5]: inactive
- Potency [6]: inactive
- Potency [7]: inactive
- Potency [8]: inactive
- Potency [9]: inactive
- Potency [11]: inactive
- Potency [12]: inactive
- outcome [14]: inactive
- Potency [15]: inactive
- Potency [16]: inactive

SMILES: COc1ccc(C2CNC(=O)C2)cc1OC1CCCC1 (stereo not drawn)
- outcome [1]: inactive
- Potency [3]: inactive
- Potency [17]: inactive
- Potency [4]: inactive
- Potency [6]: inactive
- Potency [7]: inactive
- Potency [8]: inactive
- Potency [9]: inactive
- Potency [11]: inactive
- Potency [18]: inactive
- Potency [12]: inactive
- outcome [14]: inactive
- Potency [15]: inactive
- Potency [16]: inactive

SMILES: CC(C)NCC(O)c1ccc(O)c(O)c1 (stereo not drawn)
- outcome [1]: inactive
- activity change, negative = inhibition ([2]; at 57.5 µM (top of the series)): 4.99% (inactive) and 0.312% (inactive) and 1.86% (inactive)
- max response [2, 20]: 14.1% and -2.95% and -6.8%
- max response [2, 21]: 18.9% and -2.86% and -5.68%
- Potency [3]: inactive
- Potency [4]: inactive
- Potency [5]: inactive
- Potency [7]: inactive
- Potency [9]: inactive
- Potency [12]: inactive
- Potency [13]: inactive
- outcome [14]: inactive
- Potency [15]: inactive

SMILES: O=C(CCCN1CCC(O)(c2ccc(Cl)cc2)CC1)c1ccc(F)cc1
- activity change, negative = inhibition ([2]; at 25.7 µM (top of the series)): 0.51% (inactive)
- activity change, negative = inhibition ([2]; at 57.5 µM (top of the series)): 7.71% (inactive)
- max response [2, 20]: -8.83% and 9.42%
- max response [2, 21]: -10.1% and 21.7%
- Potency [3]: inactive
- Potency [17]: inactive
- Potency [4]: inactive
- Potency [19]: inactive
- Potency [12]: inactive
- Potency [13]: inactive
- outcome [14]: inactive
- Potency [15]: inactive
- Potency [16]: 23.3 µM (active)

SMILES: Cn1cnc2c1c(=O)[nH]c(=O)n2C
- outcome [1]: inactive
- activity change, negative = inhibition ([2]; at 25.7 µM (top of the series)): -1.11% (inactive)
- activity change, negative = inhibition ([2]; at 57.5 µM (top of the series)): -1.44% (inactive) and 2.73% (inactive)
- max response [2, 20]: -1.67% and 17.8% and 14.4%
- max response [2, 21]: -0.915% and 15.2% and 17.5%
- Potency [3]: inactive
- Potency [17]: inactive
- Potency [4]: inactive
- Potency [5]: inactive
- Potency [6]: inactive
- Potency [7]: inactive
- Potency [8]: inactive
- Potency [9]: inactive
- Potency [10]: inactive
- Potency [11]: inactive
- Potency [12]: inactive
- Potency [13]: inactive
- outcome [14]: inactive
- Potency [15]: inactive
- Potency [16]: inactive

SMILES: CN1CCN(C2=Nc3cc(Cl)ccc3Nc3ccccc32)CC1
- outcome [1]: inactive
- Potency [3]: inactive
- Potency [17]: inactive
- Potency [4]: inactive
- Potency [12]: inactive
- outcome [14]: inactive
- Potency [15]: inactive
- Potency [16]: inactive
